# Records with an inconclusive call do not appear. Active and inactive are the calls of the source. Calls come from the whole dose curve; as a rule, active = well fitted cell-killing curve with a large enough effect in the repeat runs; inconclusive = weak or mixed curves; inactive = flat fitted curve, though single readings scatter.
# Assay: qHTS RealTime-Glo MT Cell Viability Assay in HepG2 cells - 24 hour (AID 1224867); note: nearly all actives have a fitted effect of over 50% in size
# Conditions: RealTime-Glo luminescence; series mostly up to 76.8 µM
# Description: U.S. Tox21 Program National Center for Advancing Translational Sciences [NCATS] NIH Chemical Genomics Center [NCGC] U.S. Environmental Protection Agency [EPA] National Institutes of Environmental Health Sciences [NIEHS] National Toxicology Program [NTP] U.S. Food and Drug Administration [FDA] Tox21 Assay Overview: Measure of cell viability is critical in the cell-base assay. Analysis of cell viability is necessary for the characterization of cell responses to cytotoxic drugs and environmental stress. A RealTime-Glo MT Cell Viability Assay to monitor cell viability in real time of continues cell culture during 40 hours of compound treatment was used to screen Tox21 10K library compounds in HepG2 cells. The RealTime-Glo MT Cell Viability Assay is a nonlytic, homogeneous, bioluminescent method to measure cell viability in real time using a simple, plate-based method. The assay involves adding NanoLuc luciferase and a cell-permeant prosubstrate to cells in culture. Viable cells reduce the proprietary prosubstrate to generate a substrate for NanoLuc luciferase. This substrate diffuses from cells into the surrounding culture medium, where it is rapidly used by the NanoLuc Enzyme to produce a luminescent signal. The signal correlates with the number of viable cells, making the assay well suited for cytotoxicity studies.
# Tox21 Assay Protocol Summary: The mixture of HepG2 cell suspension and reagents were dispensed at 600cells/6 ul/well in 1536-well tissue culture treated black solid bottom plates using a Multidrop dispenser. After the assay plates were incubated at a 37 C/5% CO2 incubator for 5 hours, 23 nL of compounds dissolved in DMSO, positive and negative controls was transferred to the assay plate by a pintool work station. The plates were incubated at 37 C for 40 hours. The luminescence intensity were measured at 0h, 8h, 16h, 24h, 32h and 40h time points using ViewLux plate reader during compound treatment.
# % is set by controls: 0 for no effect and ±100 for the full control effect.
Structure (SMILES),outcome,"activity change, negative = cytotoxicity"
Cc1c(N)cccc1Cl,inactive,
O=C(O)CONC(=O)c1ccccc1,inactive,
CCC(C)C(C)=O (stereo not given),inactive,
CC(=O)OCC(=O)Nc1cc(C#N)cc(NC(=O)COC(C)=O)c1Cl,inactive,
COCCc1ccccn1,inactive,
CCC/C=C(\C=O)CC,inactive,
CCO[Si](CC)(OCC)OCC,inactive,
CC(=O)CC(=O)Nc1ccc(C)cc1C,inactive,
CCOC(CN1CCN(CC(C)C(=O)c2ccccc2)CC1)c1ccccc1 (stereo not given),,-0.414% [at 15.8 µM] (inactive)
CC(C)Nc1ccccc1,inactive,
CO/N=C(/C(=O)N[C@@H]1C(=O)N2C(C(=O)[O-])=C(C[n+]3ccn4ncccc43)CS[C@H]12)c1nsc(N)n1,inactive,
Cc1ccc(C(C)NC(=O)[C@@H](NC(=O)OC(C)C)C(C)C)cc1 (stereo not given in full),inactive,
[O]=[Mo](=[O])=[O],,2.84% [at 15.8 µM] (inactive)
N[C@@H](Cc1ccc(O)cc1)C(=O)O,,-0.685% [at 6.97 µM] (inactive)
CC(O)COC(C)(C)C (stereo not given),inactive,
O=C(O)c1cc2ccccc2nc1C(=O)O,inactive,
COP(=O)(O)OP(=O)(O)OC,inactive,
C=CCSSCCC,inactive,
N#Cc1cscn1,inactive,
CC(=O)O[C@H]1C[C@@H]2CC[C@@]1(C)C2(C)C,inactive,

Structure (SMILES),outcome,"activity change, negative = cytotoxicity"
CCCCCc1cccc(=O)o1,inactive,
CCOCCOCC,inactive,
O=C(O)CNC(=O)CNC(=O)CNC(=O)CSC(=O)c1ccccc1,inactive,
CCCCCCCCCCCCCCCCCC#N,inactive,
COc1ccc(CCO)cc1,inactive,
COS(=O)(=O)O,inactive,
Cc1cc(-c2ccccc2)nnc1NCCN1CCOCC1,inactive,
C=C(C)C1CC=C(C)C(=O)C1 (stereo not given),inactive,
C/C(=C1\CCOC(=O)S1)N(C=O)Cc1cnc(C)nc1N,inactive,
OCC1(CO)COCOC1,inactive,
C/C=C(\C)C(C)=O,inactive,
Cn1c(=O)c2[nH]c(Br)nc2n(C)c1=O,inactive,
O=Cc1cc2ccccc2o1,inactive,
CC1=C(O)C(=O)C(C)O1 (stereo not given),inactive,
CCCC(CC)c1ccccc1 (stereo not given),inactive,
OC1OCCOC1O (stereo not given),inactive,
Cc1cc(C)c(C(=O)O)c(C)c1,inactive,
COC(=O)/C=C\C(=O)O,inactive,
COC(=O)CCCCC(CCSS/C(CCO)=C(\C)N(C=O)Cc1cnc(C)nc1N)SC(C)=O (stereo not given),inactive,
Cc1ccccc1C(N)=O,inactive,

# From PubChem BioAssay (Tox21)
